Our source for the Potency values is PubChem BioAssay AID540276 (National Center for Advancing Translational Sciences (NCATS), 2011).

The whole screen tested about 300,000 compounds, of which about 5,400 (1.8%) were called active. A call without a number means that no potency is given here. Not shown: some 28% with an inconclusive outcome. Calls follow the shape of the full dose curve; tested in HEK293 cells. The full list was thinned out, with actives kept by preference.
Potency is read from the fitted curve at half-maximal effect.

The assay is described as follows: qHTS for inhibitors of binding or entry into cells for Marburg Virus. The following applies: Marburg virus pseudotyped entry inhibition, cell reporter; series mostly up to 37.8 µM.
Turning to `CCOC(=O)CCP(=O)(O)C(O)(c1ccccc1)c1ccccc1`, the Potency entry was “inactive”.
Take `Cn1c(CNC(=O)c2ccco2)nnc1SCC(=O)N1CCN(c2ccccc2)CC1`: the Potency entry is “inactive”.
With `O=C(NCc1ccncc1)C(=O)NCC1OCCN1S(=O)(=O)c1ccc(Br)cc1` (configuration not stated), the Potency result was “inactive”.
For `COc1ccccc1N(CC(=O)Nc1ccccc1C(=O)N1CCCC1)S(C)(=O)=O`, the Potency result is “inactive”.
With `CCCc1cc(=O)[nH]c(SCC(=O)Nc2ccc(C(=O)Nc3ccccc3OC)cc2)n1`, the Potency result was “inactive”.
`COc1ccc(C)cc1NC(=O)CSc1nnc2ccc(-c3ccccn3)nn12`: the Potency entry was “inactive”.
Consider `CC(C)Oc1ccc(Oc2ccc(C(F)(F)F)cn2)cc1`, for which the Potency result is “inactive”.
On to `CCCCC(=O)Nc1ccccc1N1CCN(c2ccc(F)cc2)CC1`, for which the Potency was 11.2 µM (active).
As for `Cc1ccc(NC(=O)CSc2nnc(CNC(=O)c3ccccc3F)o2)cc1Cl`, the Potency result is “inactive”.
`COC(CNC(=O)c1ccc2c(c1)ncn2-c1cc(C)cc(C)c1)OC`: the Potency result is “inactive”.
Next, `Cc1ccc(C)c(NC(=O)COC(=O)c2nn(C)c(=O)c3ccccc23)c1`: “inactive”.
Regarding `O=c1[nH]c(NCCO)nnc1Cc1ccc(Cl)cc1`, the Potency entry is “inactive”.
Turning to `Cc1nc(-c2ccc([N+](=O)[O-])cc2)c(-c2ccccc2)o1`, the Potency result was “inactive”.
For `CN(CC(O)COc1ccc(S(=O)(=O)N2CCOCC2)cc1Cl)C1CCCCC1` (configuration not stated), the Potency was 10 µM (active).
On to `CCC(C(=O)OCCN(CC)CC)c1ccccc1` (configuration not stated), for which the Potency entry was “inactive”.
Take `c1ccc2c(c1)CSc1sccc1C2=C1CCNCC1`: the Potency is 6.51 µM (active).
As for `COc1ccc(CCNC(=O)COC(=O)c2ncc(Cl)c(Cl)c2Cl)cc1OC`, the Potency result is “inactive”.
On to `Cc1c(C(=O)NCCN2CCOCC2)sc2nc(-c3ccc(F)cc3)cn12`, for which the Potency entry is “inactive”.
With `O=C1c2ccccc2C(=O)N1CCCCCCN1C(=O)c2ccccc2C1=O`, the Potency result is “inactive”.
For `Cc1c(CCO)c(=O)n(-c2ccccc2)n1S(=O)(=O)c1ccc(F)cc1`, the Potency result was “inactive”.
As to `Cc1c(C(=O)N2CCOCC2)[nH]c2ccc(OCc3ccccc3)cc12`, the Potency entry was “inactive”.
In the case of `NN=C(NN=Cc1ccccc1)c1ccccc1`, the Potency entry is “inactive”.
With `Cc1ccccc1NC(=O)Cc1nnc(SCC(=O)N2CCN(c3ccccc3)CC2)n1C`, the Potency entry is “inactive”.
Next, `CSCCC(NC(=O)COc1ccccc1)C(=O)N(C)CC(=O)Nc1ccc(C)cc1` (configuration not stated): “inactive”.
As for `COc1ccc(N2CC(NS(=O)(=O)c3ccc4ccccc4c3)CC2=O)cc1` (configuration not stated), the Potency result was “inactive”.
Take `CC(=O)NC1(c2ccc(F)cc2)CCN(C(=O)c2c(F)cccc2F)CC1`: the Potency result is “inactive”.
On to `COc1cc(/C=C2\SC(=S)N(Nc3ncc(C(F)(F)F)cc3Cl)C2=O)cc(OC)c1OC`, for which the Potency result is “inactive”.
As to `CN(C)c1ccc(CSc2ccccc2)cc1`, the Potency entry is “inactive”.
`CCOc1ccc(C(O)Cn2c(=N)n(CCN3CCCCC3)c3ccccc32)cc1` (configuration not stated): the Potency is 18.3 µM (active).
In the case of `c1ccc(Nc2nc(N3CCOCC3)c3ccccc3n2)cc1`, the Potency was 12.6 µM (active).
`CCS(=O)(=O)Nc1ccc(C(=O)NCCSc2ccccc2)cc1`: the Potency result is “inactive”.
For the molecule `CC(C)Cc1nc(N2CCOCC2)c(C#N)c2c1CCC2`, the Potency entry was “inactive”.
As to `O=C(OCC(=O)N1CCCCCC1)c1ccc(Br)c(S(=O)(=O)N2CCOCC2)c1`, the Potency result is “inactive”.
With `c1ccc(-c2cn3cccnc3n2)cc1`, the Potency entry is “inactive”.
In the case of `COc1ccc(CC(=O)Nc2ccc3c(c2)CCC3)cc1S(=O)(=O)N1CCOCC1` it was “inactive”.
On to `Cc1ccc(-c2cn3cc(C)ccc3n2)cc1`, for which the Potency is 0.316 µM (active).
On to `COc1cc(/C=N/NC(=O)c2cccnc2)ccc1OC(=O)c1cccc(Br)c1`, for which the Potency result is “inactive”.
In the case of `CCOC(=O)c1sc2nc(CSCC(=O)OCc3ccc(C(=O)OC)o3)[nH]c(=O)c2c1C` it was “inactive”.
In the case of `CN1c2ccc(C=O)c3c(C=O)ccc(c23)N(C)C1(C)C`, the Potency was 10 µM (active).
Turning to `CCOc1ccc(NC(=O)CN2CCN(CC(=O)Nc3ccc(OC)cc3)CC2)cc1`, the Potency entry is “inactive”.
As to `Cn1c(SCC(=O)Nc2cccc(NC(=O)c3cccs3)c2)nnc1-c1ccncc1`, the Potency is 12.6 µM (active).
As for `O=C(CN1CCc2ccccc2C1)Nc1cccc(S(=O)(=O)N2CCOCC2)c1`, the Potency entry was “inactive”.
As for `COc1ccc(CCC(=O)Nc2ccc(Cl)c(S(=O)(=O)N3CCOCC3)c2)cc1OC`, the Potency is 6.31 µM (active).
Consider `CCOC(=O)N1CCN(C(=O)c2ccc(CN(c3ccc(C)c(C)c3)S(C)(=O)=O)cc2)CC1`, for which the Potency entry is “inactive”.
For `O=C(c1ccc(N2CCOCC2)c([N+](=O)[O-])c1)N1CCN(c2ccccc2F)CC1`, the Potency entry is “inactive”.
With `CC(NS(=O)(=O)c1ccc(OCC(=O)N2CCCC2)cc1)c1ccccc1` (configuration not stated), the Potency entry was “inactive”.
Next, `CCOc1ccc(CCNC(=O)CSc2cc(=O)n(C)c3ccc(Cl)cc23)cc1OCC`: “inactive”; `O=C(Cn1cnc2ccccc2c1=O)NNC(=O)c1ccccc1F`: “inactive”.
With `COc1ccccc1C(=O)NCCC(=O)NC(C)CCc1ccccc1` (configuration not stated), the Potency entry is “inactive”.
As for `O=C(NNS(=O)(=O)c1ccc(F)cc1)c1ccc([N+](=O)[O-])cc1Cl`, the Potency result is “inactive”.
In the case of `CN(C)CCCNC(=O)/C=C/c1ccc(OCc2c(F)cccc2Cl)cc1`, the Potency was 3.98 µM (active).
In the case of `CC12CCCCC1=CC(=O)CC2` (configuration not stated) it was “inactive”; in that of `CCCCc1nc2cc(C(=O)NCCc3cnn(C)c3)ccc2o1`, “inactive”; in that of `N[C@@H](Cc1ccccc1)C(=O)N1CCC(C(=O)NCC(=O)Nc2ccc(F)cc2)CC1`, “inactive”.
Next, `COc1cccc(/C=N/Nc2cc(C)nc(-c3ccccc3O)n2)c1O`: 5.62 µM (active); `CC(=O)Oc1cccc(C(=O)Nc2ccccc2NC(=O)c2cccc(OC(C)=O)c2)c1`: “inactive”; `CC(=O)C1=C(C)NC(=O)NC1c1ccc2c(c1)OCO2` (configuration not stated): “inactive”.
With `Cc1cc(Nc2ccc(N3CCOCC3)cc2)c2cccc(C)c2n1`, the Potency was 0.794 µM (active).
For `Clc1ccc(CN2CCCCCC2)cc1Cl`, the Potency result is “inactive”.
In the case of `CCN(CC)S(=O)(=O)c1ccc(CNC(=O)CN2C(=O)NC3(CCc4ccccc43)C2=O)cc1` (configuration not stated) it was “inactive”.
For the molecule `O=C(NC(Cc1ccccc1)C(=O)N1CCCC(C(F)(F)F)C1)c1ccccc1` (configuration not stated), the Potency result is “inactive”.
For the molecule `Cc1cccc(C(CC(=O)NCC2(c3ccccc3)CCCC2)c2ccccc2)c1O` (configuration not stated), the Potency was 10 µM (active).
Next, `CS(=O)(=O)c1ccc(Cl)c(NC(=O)COC(=O)c2cccc(S(=O)(=O)N3CCCC3)c2)c1`: “inactive”.
Regarding `CCCCOc1ccc(CSC(=N)N)cc1[N+](=O)[O-]`, the Potency is 14.1 µM (active).
Consider `CCOC(=O)CCC(NC(=O)c1ccc(CNc2nc3cc(C(F)(F)F)ccc3nc2C(=O)OCC)cc1)C(=O)OCC` (configuration not stated), for which the Potency result was “inactive”.
As for `COc1ccccc1CNC(=O)CSc1nc(=O)n(Cc2ccncc2)c2c1CCC2`, the Potency result is “inactive”.
Turning to `Cn1c(CCNS(=O)(=O)c2ccc(F)cc2)nnc1SCc1cccnc1`, the Potency result was “inactive”.
Consider `COc1ccc(N(CC(=O)N2CCOCC2)S(=O)(=O)c2ccccc2)cc1Cl`, for which the Potency entry is “inactive”.
In the case of `COc1cccc(C(=O)N2CCCC(CCC(=O)NCc3ccc(F)c(F)c3)C2)c1` (configuration not stated), the Potency entry was “inactive”.
Take `NC(=O)C1(N2CCCC2)CCN(Cc2ccccc2)CC1`: the Potency result is “inactive”.
In the case of `Cc1cnc(NC(=O)CSc2nnc(-c3ccc(Cl)cc3Cl)n2N)s1` it was “inactive”; in that of `COCCOC(=O)C1=C(C)NC(=O)NC1c1cc2c(cc1Br)OCO2` (configuration not stated), “inactive”.
For `CCN1CCN(C(=O)c2ccc(CN(c3ccc(C)c(C)c3)S(C)(=O)=O)cc2)CC1`, the Potency entry was “inactive”.
Next, `CN(C)c1ccc(NC(=S)N(CCc2ccccc2)C2CC(=O)N(c3c(Cl)cccc3Cl)C2=O)cc1` (configuration not stated): 4.47 µM (active).
`O=C(NCC(=O)N1CCN(c2ccccc2F)CC1)c1cccs1`: the Potency result is “inactive”.
Consider `Cc1cc(C(F)(F)F)nc(SCC(=O)Nc2nccs2)n1`, for which the Potency result is “inactive”.
Regarding `CC1CCN(C(=O)C2CCN(S(=O)(=O)N3CCC4(CC3)OCCO4)CC2)CC1`, the Potency entry is “inactive”.
In the case of `COc1ccc(S(=O)(=O)N2CCCCC2)cc1Br`, the Potency result was “inactive”.
Next, `COC(=O)CN(C(=S)Nc1ccc(Cl)cc1)C1CC(=O)N(c2ccc(OC)cc2)C1=O` (configuration not stated): “inactive”; `CC(C)Cn1c(SCC(=O)Nc2ccc(Cl)cc2F)nc(O)cc1=O`: “inactive”.
For the molecule `COCCN(CCOC)C(=S)Nc1ccccc1Cl`, the Potency result was “inactive”.
Take `CC(OC(=O)c1ccc(Cl)cc1O)C(=O)NCCC1=CCCCC1` (configuration not stated): the Potency result is “inactive”.
In the case of `Cc1ccc(-c2cc(N)on2)cc1` it was “inactive”; in that of `CC(=O)c1c(O)c(C)c(O)c(Cc2c(O)c3c(c(C(=O)/C=C\c4ccccc4)c2O)OC(C)(C)C=C3)c1O`, 3.16 µM (active); in that of `Cc1ccc(-c2nn(-c3ccccc3)cc2/C=N/NC(=O)c2ccc3c(c2)OCO3)cc1`, “inactive”.
In the case of `CC1CCCCC12NC(=O)N(CC(=O)OCc1c(F)cccc1Cl)C2=O` (configuration not stated), the Potency result was “inactive”.
Regarding `OC(CNC1CCCCC1)c1ccccc1` (configuration not stated), the Potency entry was “inactive”.
In the case of `CCCCn1c(N)c(N(Cc2ccccc2OC)C(=O)COc2cc(C)ccc2Cl)c(=O)[nH]c1=O`, the Potency entry is “inactive”.
For the molecule `COC(=O)c1ccc(C(=O)NC2CC(C)(C)Cc3c2cnn3-c2ccc(F)cc2)nc1` (configuration not stated), the Potency entry is “inactive”.
In the case of `CC1=NN(C(=O)CCc2ccccc2O)C(O)(C(F)(F)F)C1` (configuration not stated) it was “inactive”.
With `Cc1cccc(NC(=O)C2CCN(S(=O)(=O)c3c(C)noc3/C=C/c3ccco3)CC2)c1`, the Potency result is “inactive”.
For `CCOc1cc(C=NNC(=O)CCCC(=O)NN=Cc2ccc(O)c(OCC)c2)ccc1O`, the Potency entry is “inactive”.
With `C/C(=C\C(=O)c1ccc(Br)cc1)N1CCCCC1`, the Potency result was “inactive”.
`Cc1ccc(NS(=O)(=O)c2cccs2)cc1S(=O)(=O)N1CCCCCC1`: the Potency is 10 µM (active).
With `CCOc1ccc(CCNC(=O)c2ccc3c(c2)sc2nc(-c4ccc(F)cc4)cn23)cc1OCC`, the Potency was 2.51 µM (active).
With `O=C(Nc1cccc(NC(=O)c2ccc(Br)cc2)c1)c1ccccc1`, the Potency entry is “inactive”.
For `Cc1ccc(S(=O)(=O)Nc2ccc(F)c(S(=O)(=O)N3CCOCC3)c2)cc1`, the Potency entry was “inactive”.
Take `CC(CN1CCCCC1)c1ccccc1` (configuration not stated): the Potency entry was “inactive”.
Consider `O=C(Nc1ccccc1N1CCN(c2ccccc2)CC1)c1cccc(F)c1`, for which the Potency entry is “inactive”.
In the case of `CCOc1cc(CNCc2ccccn2)ccc1OCC(=O)NC(C)(C)C`, the Potency is 7.08 µM (active).
With `CC(C)Cn1c(=O)c2ccccc2n2c(CCC(=O)NCc3ccccn3)nnc12`, the Potency entry was “inactive”.
As to `COc1ccc(Cn2nnc3c(=O)[nH]c(C4CCN(C(=O)c5ccccc5Cl)CC4)nc32)cc1`, the Potency entry was “inactive”.
